NPC1 prom act = NPC1 promoter activation | 320,000 compounds, 2.4% hits | AID 485313 | Potency, µM (highest dose often 9.22 µM), inactives show top-dose activation, usual class: activators | Huh7 NPC1 promoter luciferase reporter, 24 h; further: % of control where 0% means no effect; nearly all actives have a fitted effect of over 60% in size
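NPC1 promoter–luciferase Huh7 cells; 24 h compound; luminescence.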
ELG1 genotoxic = genotoxicity induction in ELG1-luciferase HEK293T cells; AID 504466; Potency, µM (doses to about 46 µM), for inactives: top-dose activity change, positive = activation, hits mostly activators; HEK293T ELG1-luciferase reporter, luminescence, 16 h; 330,000 compounds, 1.3% hits; further: % of control where 0% means no effect; nearly all actives have a fitted effect of over 60% in size
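ELG1-luciferase HEK293T cells, 2,000/well; compound pinned in; 16 hr, 37 °C, 5% CO2; ONE-Glo, 30 min RT; luminescence on CCD imager.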
FLuc counter = inhibits or activates purified firefly luciferase, miR-21 counter-screen; P08659; purified FLuc, Km substrates, luminescence inhibition; Potency, µM (series often up to 57.5 µM), for the others: top-dose activity change, negative = inhibition, most hits filed as inhibitors; 360,000 compounds, 6.9% hits; AID 588342;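 further: plate controls were vehicle for no effect and reference inhibitor for full effect; nearly all actives have a fitted effect of over 55% in size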
Target sequence (P08659 whole entry, looked up): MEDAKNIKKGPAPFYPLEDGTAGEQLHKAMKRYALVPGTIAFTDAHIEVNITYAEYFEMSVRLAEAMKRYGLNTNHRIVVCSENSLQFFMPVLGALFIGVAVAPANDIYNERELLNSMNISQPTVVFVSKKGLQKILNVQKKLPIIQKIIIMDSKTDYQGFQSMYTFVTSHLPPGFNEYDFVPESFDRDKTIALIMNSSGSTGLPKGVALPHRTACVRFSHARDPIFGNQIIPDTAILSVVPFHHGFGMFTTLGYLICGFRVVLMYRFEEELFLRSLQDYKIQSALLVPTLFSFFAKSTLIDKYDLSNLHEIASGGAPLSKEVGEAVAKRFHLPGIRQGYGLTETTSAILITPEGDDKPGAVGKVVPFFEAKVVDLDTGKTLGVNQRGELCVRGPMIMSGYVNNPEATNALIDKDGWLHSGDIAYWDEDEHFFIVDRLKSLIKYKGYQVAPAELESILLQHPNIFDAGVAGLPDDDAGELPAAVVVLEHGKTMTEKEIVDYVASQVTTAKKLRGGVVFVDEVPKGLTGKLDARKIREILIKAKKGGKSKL
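Biochemical qHTS of compounds, final roughly 60 µM downward over six points, against 10 nM purified firefly luciferase using Km concentrations of substrates (10 uM D-luciferin, 10 uM ATP) in Tris acetate pH 7.5 buffer; luminescence output.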
Rab9 prom act = activates the Rab9 promoter; Potency, µM (series often up to 9.22 µM), inactives show at the highest dose activation, negative = inhibition, actives largely listed as activators; 320,000 compounds, 2.8% hits; Huh7 Rab9 promoter-luciferase reporter, luminescence, 24 h; further: % of control where 0% means no effect; nearly all actives have a fitted effect of over 60% in size
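Using Huh7 cells stably transfected with Rab9 promoter–luciferase, compounds were incubated 24 h at 37 °C, 5% CO2; luciferase luminescence was read 10 min after reagent addition.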
uPA generation = inhibitors of cell surface uPA generation | cell surface uPA generation assay, qHTS | Potency, µM (series often up to 38.3 µM), for inactives: top-dose activity change, negative = inhibition, hits mostly inhibitors | 330,000 compounds, 0.31% hits | AID 540303; active means well fitted inhibition curve with a large enough effect; inconclusive means small, poorly fitted or top-dose-only effect; inactive means no such curve, though single readings can be large or run the other way; tested in mouse RAW 264.7 cells; further: on the % scale 0 is the no-effect control and ±100 the full control effect; nearly all actives have a fitted effect of over 55% in size
SMN2 splice up = SMN2 splice variant enhancement; HEK293 SMN2-luciferase splicing reporter, luminescence, 30-36 h; Potency, µM (titrated, usually from 46.1 µM), without a hit: at the top dose activity change, positive = activation, most hits filed as activators; 210,000 compounds, 2.8% hits; AID 1458; further: % of control where 0% means no effect; nearly all actives have a fitted effect of over 55% in size
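qHTS luciferase splicing reporter: luminescence rises when SMN2 exon 7 is included in transfected HEK293 cells. Compound exposure lasted 30-36 h at 37C, with 4.5 mM final sodium butyrate as control, followed by a ONE-Glo read.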
Numbers without * were called inactive; [ ] = another dose, or the depositor's remark. Most compounds without a hit are left out; they make up all but 7.3% or so of the library. Unless noted, the call rests on the fitted dose curve; in most records, active means well fitted curve in the direction sought with a large enough effect; inconclusive means small, poorly fitted or top-dose-only effect, or another doubt; inactive means no such curve, though single readings can be large; an effect the other way counts as inactive or inconclusive. Potency means the concentration at half of the fitted maximal effect.

For Cc1c(Cl)cccc1NC(=O)c1cccc(OC(F)F)c1 the results were NPC1 prom act 18%, ELG1 genotoxic 5%, FLuc counter inconclusive, Rab9 prom act 19% and SMN2 splice up -8%.
For COC(=O)[C@@H]1C(O)[C@@H](C(=O)OC)[C@H](C)N(C)[C@@H]1C (stereo not given in full) the results were SMN2 splice up -5%[9.22 µM].
For COc1cc(NC(=O)c2noc3c2CCc2ccccc2-3)cc(OC)c1OC the results were FLuc counter inconclusive and SMN2 splice up -29%.
For CCOC(=O)c1sc2nc(-c3cccnc3)ccc2c1N the results were NPC1 prom act 0.45µM*, ELG1 genotoxic 2.6µM*, FLuc counter 0.48µM*, Rab9 prom act 0.5µM* and uPA generation -13%.
Screening Cc1ccc(-c2nc(-c3ccccn3)no2)cc1 returned NPC1 prom act -28%, ELG1 genotoxic -7%, FLuc counter 0.085µM*, Rab9 prom act 0.0002µM* and uPA generation -20%.
Screening O=C(Nc1ccc(F)cc1)Nc1ccc2c(c1)OCO2 returned NPC1 prom act 8%, ELG1 genotoxic 1%, FLuc counter 3%, Rab9 prom act -5% and uPA generation -8%.
Cc1ccc(C(=O)NC(=S)Nc2ccccc2C(F)(F)F)cc1 was read as NPC1 prom act -3%, ELG1 genotoxic 0%, FLuc counter inconclusive, Rab9 prom act 15% and uPA generation -1%.
Cc1ccc(NC(=S)NCCc2ccccc2)nc1 was read as NPC1 prom act 27%, ELG1 genotoxic inconclusive, FLuc counter 17µM*, Rab9 prom act inconclusive, uPA generation -1% and SMN2 splice up 25µM*.
`CCOc1ccc(/C=C2/C(=O)N(c3ccc(OC)cc3)C(=S)N2CC(=O)OC)cc1OCC` gave NPC1 prom act inconclusive, ELG1 genotoxic inconclusive, FLuc counter 6µM*, Rab9 prom act inconclusive, uPA generation 2% and SMN2 splice up 13µM*.
For COc1ccccc1N(CC(=O)N1CCC(C)CC1)S(=O)(=O)c1ccc(C)cc1 the results were FLuc counter 5% and SMN2 splice up -25%.
Screening CCc1c(C(=O)OCc2ccccc2)[nH]c(C)c1C returned NPC1 prom act 28%, ELG1 genotoxic inconclusive, FLuc counter 24µM*, Rab9 prom act inconclusive and uPA generation 0%.
CCN(c1ccc(OC)cc1)S(=O)(=O)c1nnc(NC(=O)c2ccco2)s1 was read as NPC1 prom act -9%, ELG1 genotoxic 1%, FLuc counter 2%, Rab9 prom act -1% and uPA generation 1%.
For C=CCOC(=O)c1sc(NC(=O)c2ccc(OC)cc2)nc1C the results were NPC1 prom act -37%, ELG1 genotoxic inconclusive, FLuc counter inconclusive, Rab9 prom act 2%, uPA generation -2% and SMN2 splice up inconclusive.
`Cc1cc(C(=O)COC(=O)CC2Sc3ccccc3NC2=O)c(C)n1-c1ccc(Br)cc1` (stereo not given) gave NPC1 prom act 2%, ELG1 genotoxic 1%, FLuc counter -5%, Rab9 prom act -5%, uPA generation 0% and SMN2 splice up -56%.
`CCOC(=O)c1cc(-c2ccc(OC)c(S(=O)(=O)NC3CCCCC3)c2)on1` gave FLuc counter 0%.
COc1ccc(/C=C2\SC(=S)N(CC(=O)OCC(=O)Nc3ccc(C)cc3Cl)C2=O)cc1 was read as NPC1 prom act 4%, ELG1 genotoxic 3%, FLuc counter 12µM*, Rab9 prom act 22% and uPA generation -2%.
For C/C(=N\Nc1nncc2ccccc12)c1ccc(C(C)(C)C)cc1 the results were NPC1 prom act inconclusive, ELG1 genotoxic 18%, FLuc counter 7.6µM*, Rab9 prom act 18%[1.84 µM] and uPA generation -4%.
C/C(=N\Nc1ccc(Cl)c(C(=O)O)c1)c1cc2ccccc2o1 was read as NPC1 prom act 18%, ELG1 genotoxic inconclusive, FLuc counter 27µM*, Rab9 prom act inconclusive, uPA generation -2% and SMN2 splice up 25%.

Assay outcomes deposited in PubChem BioAssay by National Center for Advancing Translational Sciences (NCATS).
